# Sampled rows, rich in hits. Any-hit rate of the full collection: about 1.9%.
# eIF4E-4G inh – inhibitors of eIF4E and eIF4G interaction in translation initiation. AID 782. P63073+Q04637. inhibition, % at 21.7 µM. 220,000 compounds, 0.37% hits. TR-FRET eIF4E-eIF4GI(517-606) binding, 2 h;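 active = inhibition above about 30%, limit read from the data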;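 also: 0% = full FRET control wells and 100% = background wells lacking eIF4GI fragment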
# eIF4H inh – inhibitors of RNA binding by human eIF4H. Q15056. eIF4H fluorescence polarization binding assay. inhibition, % at 35 µM. 290,000 compounds, 0.94% hits;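 also: calls also rest on retests at 20 µM and on dose response follow-up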
# MLLE-PAM2 inh – blocks PAM2 peptide binding to the PABP1 MLLE domain | P11940 | GST-MLLE / FITC-PAM2 fluorescence polarization | inhibition, % at 20 µM | 360,000 compounds, 0.36% hits; in the data active = inhibition above about 35%, passing the limit was not always enough;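 also: plate controls were DMSO wells with GST-MLLE for no effect and wells lacking GST-MLLE protein for full effect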
# Target sequence (P11940 whole entry, looked up, the tested form may be a part): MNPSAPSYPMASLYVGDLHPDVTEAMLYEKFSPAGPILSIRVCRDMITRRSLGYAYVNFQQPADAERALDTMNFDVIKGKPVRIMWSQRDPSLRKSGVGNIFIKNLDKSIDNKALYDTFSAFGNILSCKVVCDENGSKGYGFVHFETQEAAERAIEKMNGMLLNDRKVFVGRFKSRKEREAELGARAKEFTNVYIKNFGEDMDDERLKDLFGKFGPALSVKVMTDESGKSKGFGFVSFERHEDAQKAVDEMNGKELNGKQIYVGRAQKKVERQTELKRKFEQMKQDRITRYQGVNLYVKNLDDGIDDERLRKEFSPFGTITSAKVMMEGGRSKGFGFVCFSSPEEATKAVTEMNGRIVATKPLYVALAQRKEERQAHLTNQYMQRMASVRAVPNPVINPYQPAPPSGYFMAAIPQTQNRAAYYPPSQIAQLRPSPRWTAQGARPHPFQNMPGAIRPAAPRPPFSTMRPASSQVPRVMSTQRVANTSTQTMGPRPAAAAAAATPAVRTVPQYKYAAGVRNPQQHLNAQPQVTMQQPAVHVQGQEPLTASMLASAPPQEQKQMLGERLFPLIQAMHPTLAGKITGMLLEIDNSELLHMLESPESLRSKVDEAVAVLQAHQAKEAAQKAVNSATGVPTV
# 14-3-3 Bad inh – disrupts binding of bovine 14-3-3 zeta to phospho-Bad peptide; TR-FRET 14-3-3zeta/Dy647-pBad peptide displacement, 1 h; inhibition, % at 21.7 µM; 220,000 compounds, 0.71% hits; AID 781;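 active = inhibition above about 70%, limit read from the data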;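 also: 0% = full 14-3-3 plus peptide FRET controls and 100% = background without 14-3-3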
# PABP FP inh – blocks human PABP binding to poly(A) RNA. P11940. fluorescence polarization. calls only at 35 µM. 290,000 compounds, 1% hits. AID 2014;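 also: calls also rest on retests at 20 µM and on dose response follow-up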
# Starred values were filed as active, the others as inactive; i = inactive; ? = inconclusive; . = not tested or not shown; + = active, no number; [ ] = another dose, or the depositor's remark. Unless noted, no rule for the calls is given here.
SMILES,eIF4E-4G inh,eIF4H inh,MLLE-PAM2 inh,14-3-3 Bad inh,PABP FP inh
Oc1ccccc1Nc1ncnc2c1oc1ccccc12,1,1,-8,73*,i
C#CCNC(=O)C1=C[C@H](c2ccc(C(F)(F)F)cc2)C[C@H](OCCCCO)O1,0,-7,8,-4,i
CCOC(=O)c1cc(C#N)c(SCC(=O)O)[nH]c1=O,17,21,7,30,i
Cc1ccc(C)c(Cn2c(C)nc3c(sc(=S)n3-c3ccccc3)c2=O)c1,1,2,19,5,i
CCOc1ccc(C(=O)Nc2ccc(N3CCCC3)cc2)cc1,4,8,-13,85*[fluorescence artefact?],i
CSc1ccccc1NC(=O)CN(C)CC(=O)Nc1ccccc1N1CCOCC1,2,+,-5,-9,i
C=CCn1c(N)c(C(=O)OCC)sc1=S,-3,-13,49*,-7,i
CCCCN1C(=O)/C(=C2\SC(N3CCCCC3)=NC2=O)c2ccccc21,-1,-8,40*,-3,i
CC(C)(C)C(=O)Nc1ccccc1N1CCN(C(=O)c2ccc(Cl)cc2)CC1,-16,86*,-5,-15,+
O=C(N/N=C/c1ccc(-c2cccc([N+](=O)[O-])c2)o1)c1ccc([N+](=O)[O-])cc1,-2,-3,10,18,i
NC(=O)C1CCN(C(=O)CCC(=O)N2CCOc3ccc(Cl)cc32)CC1,.,-8,-6,.,i
Cc1ccc(CN2CCc3[nH]c(=S)[nH]c(=O)c3C2)cc1,.,-7,28,.,i
CCOC(=O)c1c2c3c(cccc3[nH]c1=O)C(=O)c1ccccc1-2,2,0,11,-9,i
COC(=O)c1c(NC(=O)CCCC(=O)O)sc(C)c1C,-3,1,21,-15,i
CCN(CC)CCNC(=O)CCCCn1c(=S)[nH]c2c([nH]c3ccc(OC)cc32)c1=O,47*,5,.,0,i
O=C(NCCN1CCOCC1)c1cccc(NS(=O)(=O)c2ccc(Br)cc2)c1,.,.,8,.,.
Cc1cc(-c2csc(NC(=O)c3cc4ccccc4o3)n2)c(C)n1C,-6,98*,-19,3,+
CCN(CC)S(=O)(=O)c1ccc(N2CCOCC2)c(NC(=O)CCC2CCCCC2)c1,3,4,39*,2,i
CC(=O)Nc1cc(NC(C)=O)cc(C(=O)N2CCCC3CCCCC32)c1 (centres undefined),.,79*,-28,.,+
NC1=NC(=O)/C(=C\c2ccsc2)S1,63*,-4,4,-2,i
COC(=O)c1c(C)cc(OC(C)=O)c(C)c1OC(C)=O,33*,-7,-9,-3,i
COc1ccc2[nH]c(CN3CCC(n4nccc4NC(=O)C4CC4)CC3)c(C)c2c1,.,-5,-6,.,i
CSc1ccccc1NC(=O)NCCCl,1,8,-2,-1,i
O=C(NC(=S)Nc1cc(S(=O)(=O)N2CCOCC2)ccc1O)c1ccco1,1,4,35,-14,i
O=Cc1coc2ccc3ccccc3c2c1=O,.,-5,40*,.,i
SMILES,eIF4E-4G inh,eIF4H inh,MLLE-PAM2 inh,14-3-3 Bad inh,PABP FP inh
CCN(CC)C(=O)Cn1cc(SCC(=O)NC2CCCCC2)c2ccccc21,.,.,7,.,.
Cc1cccn2c(=O)c3cc(C(=O)NCc4ccco4)c(=N)n(C4CCCCC4)c3nc12,.,?,-25,.,?
COc1ccc(C(=O)NC(=S)N2CCCc3ccccc32)cc1OC,3,7,41*,-5,i
CCOCCCn1c(=NC(=O)c2cccs2)c(C#N)cc2c(=O)n3cccc(C)c3nc21,-1,55,124,2,+
OCC1OC(n2cnc3c(=S)nc[nH]c32)CC1O (centres undefined),.,.,36,.,.
Cn1nnc(NC(=S)NC(=O)c2cccc3c(Br)cccc23)n1,.,-13,40*,.,i
COc1ccc(C(CNC(=O)c2oc3ccc(F)cc3c2C)N2CCCCC2)cc1 (centres undefined),.,-14,-4,.,i
COc1cc(Nc2ccc(S(N)(=O)=O)cc2)c([N+](=O)[O-])nc1[N+](=O)[O-],.,-5,-1,.,i
O=c1c2ccccc2nc(-c2ccco2)n1CCc1ccc(O)cc1,.,-10,-8,.,i
Cc1ccc(C(=O)Sc2cccccc2=O)cc1,.,43,50*,.,i
CC1=CC(C)C2(COC(c3ccc[n+](C)c3)OC2)C(C)C1 (centres undefined),8,-2,-134,6,+
O=C(CSc1nnc(SCc2ccccc2)s1)N/N=C/c1c[nH]c2ccccc12,-3,35,-43,94*,i
CCCCOCCCn1c(-c2ccco2)nc2nc3ccccc3nc21,54*,?,-42,-8,?
